Measured values: publication PMC5540273 (PLoS ONE, 2017)

Legend:
Conditions in all cases: concentration: 1 μM, replicates: in singlicate; n = 1
MLK1 = system: T1, MLK1
T1 construct: gene MAP3K9

MLK2 = system: MLK2
MLK3 = system: MLK3
MRCKA = system: MRCKA
MRCKB = system: T2, MRCKB
T2 construct: gene CDC42BPB

MST1R = system: MST1R
MST1 = system: T3, MST1
T3 construct: gene STK4

MST2 = system: T4, MST2
T4 construct: gene STK3

MST3 = system: T5, MST3
T5 construct: gene STK24

MST4 = system: MST4
MTOR = system: MTOR
MUSK = system: MUSK
MYLK2 = system: MYLK2
MYLK4 = system: MYLK4
MYLK = system: MYLK
MYO3A = system: MYO3A
MYO3B = system: MYO3B
NDR1 = system: T6, NDR1
T6 construct: gene STK38

NDR2 = system: NDR2
NEK10 = system: NEK10
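Also: KINOMEscan kinase panel screen.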

Row | Compound | %Inh (MLK1) [%] | %Inh (MLK2) [%] | %Inh (MLK3) [%] | %Inh (MRCKA) [%] | %Inh (MRCKB) [%] | %Inh (MST1R) [%] | %Inh (MST1) [%] | %Inh (MST2) [%] | %Inh (MST3) [%] | %Inh (MST4) [%] | %Inh (MTOR) [%] | %Inh (MUSK) [%] | %Inh (MYLK2) [%] | %Inh (MYLK4) [%] | %Inh (MYLK) [%] | %Inh (MYO3A) [%] | %Inh (MYO3B) [%] | %Inh (NDR1) [%] | %Inh (NDR2) [%] | %Inh (NEK10) [%]
1 | CC(C)c1nc(-c2ccc(F)c(NS(=O)(=O)c3c(F)cccc3F)c2)c(-c2ccnc(Nc3ccc(N4CCOCC4)nc3)n2)s1 [GSK1804250] | 52 | 8 | 52 | 4 | 0 | 46 | 17 | 3 | 23 | 23 | 32 | 8 | 2 | 1 | 7 | 51 | 54 | 23 | 0 | 7
2 | O=C(Nc1n[nH]c2cc(-c3cccs3)ccc12)C1CC1 [SB-731284] | 0 | 27 | 0 | 0 | 0 | 0 | 10 | 0 | 7 | 39 | 42 | 0 | 87 | 24 | 52 | 0 | 0 | 27 | 0 | 27
3 | COc1cc(Nc2ccnc3cc(-c4ccncc4)ccc23)cc(OC)c1OC.Cl [GW494610] | 2 | 27 | 21 | 0 | 4 | 41 | 9 | 0 | 0 | 0 | 20 | 10 | 13 | 0 | 84 | 19 | 6 | 17 | 0 | 0
4 | COc1cccc(-c2nc(-c3ccccc3)[nH]c2-c2ccncc2)c1 [SB-610250] | 0 | 0 | 0 | 41 | 0 | 23 | 8 | 0 | 0 | 0 | 13 | 0 | 8 | 0 | 0 | 18 | 0 | 9 | 0 | 20
5 | Nc1ncnc2scc(-c3ccc(NC(=O)Cc4cc(F)ccc4F)cc3)c12.O=C(O)C(F)(F)F [SB-731254-M] | 0 | 28 | 34 | 0 | 4 | 20 | 42 | 0 | 30 | 24 | 0 | 2 | 38 | 72 | 8 | 29 | 0 | 12 | 25 | 0
6 | COc1cc(Nc2nccc(N3CCC(NS(=O)(=O)c4ccc(NC(C)=O)cc4)CC3)n2)cc(OC)c1OC [GSK1379825] | 52 | 0 | 51 | 92.3 | 80 | 13 | 0 | 19 | 0 | 0 | 16 | 14 | 61 | 0 | 1 | 0 | 0 | 0 | 0 | 17
7 | Cc1ccc(NC(=O)c2ccc(Cl)c(Cl)c2)cc1-c1ccc(C(=O)Nc2ccncc2)cc1 [GSK1398460] | 7 | 16 | 20 | 25 | 32 | 31 | 8 | 0 | 6 | 0 | 0 | 6 | 0 | 5 | 27 | 0 | 0 | 14 | 0 | 0
8 | CC(C)c1nc(-c2cccc(NS(=O)(=O)c3c(F)cccc3F)c2)c(-c2ccnc(Nc3ccc(N4CCOCC4)nc3)n2)s1.Cl [GSK1723980] | 89 | 34 | 73 | 18 | 0 | 17 | 0 | 0 | 13 | 16 | 7 | 0 | 0 | 0 | 6 | 25 | 47 | 32 | 0 | 9
9 | COc1ccc(NC(=O)c2ccoc2)cc1-c1ccc(C(=O)NCC2CC2)cc1 [GW810437] | 0 | 25 | 0 | 0 | 19 | 0 | 22 | 8 | 1 | 0 | 36 | 0 | 0 | 0 | 0 | 7 | 21 | 32 | 16 | 16
10 | Cc1ccc(NC(=O)c2ccnc(N3CCCCC3)c2)cc1-c1ccc(C(=O)NCC2CC2)cc1 [GW775610] | 0 | 0 | 4 | 0 | 9 | 4 | 13 | 32 | 30 | 0 | 9 | 0 | 15 | 0 | 0 | 0 | 3 | 0 | 5 | 0
